# Compound activity (PubChem BioAssay)
# FMDV antiviral = antivirals against foot and mouth disease virus. FMDV antiviral cell-based qHTS. Potency, µM (titrated, usually from 57.9 µM), for the others: at the top dose activity change, negative = inhibition, usual class: inhibitors. actives 1.2% (n = 410,000). AID 1159524; calls by dose curve; tested in HEK293T cells; also: read-out not given here; potency is read from the fitted curve at half-maximal effect; nearly all actives have a fitted effect of over 45% in size
# VACV mCherry inh = inhibitors of vaccinia virus infection (mCherry reporter signal); Potency, µM (highest dose often 36.5 µM), for the others: top-dose activity change, negative = inhibition, most hits filed as inhibitors; actives 0.63% (n = 310,000); Vaccinia virus mCherry reporter infection, fluorescence; calls by dose curve; tested in A549 cells; also: potency is read from the fitted curve at half-maximal effect; nearly all actives have a fitted effect of over 35% in size
# HCMV antiviral = inhibitors of human cytomegalovirus. actives 4.5% (n = 410,000). activity change, negative = inhibition, % at 57.5 µM. HFF cells, HCMV-luciferase reporter, 72 h; hits give low values; in the data active = activity change below about -60%; inconclusive = no clear call, values can overlap the other calls; inactive = above about -39%
#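 Compounds were evaluated in HFFs infected with an HCMV luciferase reporter virus (MOI 1 PFU/cell). Luciferase in lysates collected 72 h post infection served as the replication measure.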
# Lassa entry inh = Lassa virus entry inhibition. Lassa virus pseudotype entry inhibition, cell reporter. Potency, µM (top dose mostly 37.9 µM), without a hit: at the top dose activity change, negative = inhibition, most hits filed as inhibitors. actives 1.2% (n = 300,000); calls by dose curve; tested in HEK293 cells; also: potency is read from the fitted curve at half-maximal effect; nearly all actives have a fitted effect of over 50% in size
# VACV Venus inh = vaccinia inhibition (Venus reporter). Vaccinia virus Venus reporter expression, fluorescence. Potency, µM (doses to about 36.5 µM), without a hit: top-dose activity change, negative = inhibition, usual class: inhibitors. actives 0.46% (n = 330,000). AID 720580; calls by dose curve; tested in A549 cells; also: potency is read from the fitted curve at half-maximal effect; nearly all actives have a fitted effect of over 30% in size
# Marburg entry inh = Marburg virus entry inhibition. actives 1.8% (n = 300,000). Potency, µM (doses to about 37.8 µM), inactives show top-dose activity change, negative = inhibition, most hits filed as inhibitors. Marburg virus pseudotyped entry inhibition, cell reporter; calls by dose curve; tested in HEK293 cells; also: potency is read from the fitted curve at half-maximal effect
# Numbers without * were called inactive; i = inactive; ? = inconclusive; . = not tested or not shown; [ ] = dose if it differs, or a comment. In the library only some 6.5% were active in any assay of this set; here they are far more common. % is scaled to controls: 0 for no effect and ±100 for the full control effect.
SMILES,FMDV antiviral,VACV mCherry inh,HCMV antiviral,Lassa entry inh,VACV Venus inh,Marburg entry inh
COc1ccc(OC)c(-c2cc(C(=O)Nc3cc(C)n(Cc4ccc(Cl)cc4)n3)no2)c1,22µM*,.,9,4%,.,?
CCC(=O)Nc1ccc(C(=O)Cn2ncc(Cl)c(Cl)c2=O)cc1,-16%,.,-103*,.,.,.
Cc1ccc2[nH]cc(C(=O)CCl)c2c1,11µM*,?,-91*,?,-25%,?
CC(=O)Nc1ccc(NC(=O)c2csc([C@@H]3C[C@H](O)[C@@H](CO)O3)n2)cc1,-14%,31%,-26,.,7%,.
COCc1c(C(=O)NCC2CCCN(C)C2)cnn1-c1ncc2c(n1)-c1ccccc1CCC2 (centres undefined),6%,i,.,.,-10%,.
CCOC(=O)OC[C@H]1O[C@H](C#Cc2ccc(C)cc2C)C=C[C@H]1OC(=O)OCC,.,.,.,.,.,4%[14.2 µM]
O=C1c2cccc3c(N4CCCCC4)ccc(c23)C(=O)N1c1cccc(O)c1,-10%,-19%,-84*,.,151%,?
COc1cc(OC)cc(C(=O)Nc2nnc(SCC(=O)NCc3ccco3)s2)c1,100µM*,-14%,42,?,-10%,4%[46.1 µM]
CC(O)CNCCNCc1c(OCc2ccccc2)ccc2ccccc12 (centres undefined),.,-2%,-38,9.2µM*,-26%,?
COc1ccc(OC)c(NC(=O)c2c(N3CCCC3=O)c3cc(OC)ccc3n2C)c1,-13%,-10%,10,26%[46.1 µM],-1%,.
CSc1nc2ccccc2nc1N(C)S(=O)(=O)c1ccc(C)cc1,-18%,i,-66*,-11%[46.1 µM],-7%,15%[46.1 µM]
O=C1c2ccccc2C(=O)N1c1cccc(N2C(=O)c3ccccc3C2=O)n1,.,-9%,.,.,-10%,.
CCc1nc(-c2ccc(OC)c(OC)c2)cc2cc(OC)c(OC)cc12,-22%,-8%,1,0%,-7%,-3%
Cc1ccccc1NC(=O)CSc1nc2ccccc2c2nc(CCn3c(C)nc4ccccc43)nn12,?,?,-4,1%[46.1 µM],?,.
O=C(Nc1nc2ccccc2[nH]1)c1ccccc1F,3.2µM*,14%,-79*,0.28µM*,-20%,0.32µM*
COC(=O)C1=C(C)N(Cc2ccco2)C(=O)NC1c1ccc(Br)cc1 (centres undefined),.,.,.,3%[14.3 µM],.,?
COc1ccccc1N1CCN(CCS(=O)(=O)c2cc(Cl)ccc2Cl)CC1,-12%,8.9µM*,-20,.,?,.
CS(=O)(=O)c1ccc(C(=O)OCC(=O)N2CCc3ccccc32)cc1[N+](=O)[O-],.,-8%,.,.,-13%,.
Cc1ccc(-n2c(C)cc(C(=O)COc3c(CO)cc(F)cc3CO)c2C)cc1C,?,-8%,-92*,?,-26%,?
CCCC(=O)Nc1nc2c(ncn2[C@@H]2O[C@H]3COP(=O)(O)O[C@@H]3[C@@H]2OC(=O)CCC)c(=O)[nH]1,-13%,-13%,.,.,-11%,.
CC(C)Oc1ccc(CCC(=O)N/N=C/c2ccncc2)cc1,3%,-7%,-6,1µM*,-9%,1%[46.1 µM]
CCCOc1ccc(C2CC(=O)Nc3c2c(C)nn3-c2nncc(-c3cccc(OC)c3)n2)cc1OC (centres undefined),?,10%,9,?,-14%,24%[46.1 µM]
Cc1cc(C=O)c(C)n1-c1ccc(N2CCCCC2)c([N+](=O)[O-])c1,?,.,-25,?,-14%,?
CCN(CC)C1=NC(=[N+](CC)CC)c2ccccc21,?,.,-103*,?,.,?
COc1cccc(CNC(=O)CCc2c(C)nn(-c3ccc(N4CCOCC4)nn3)c2C)c1,-18%,-8%,39,-6%[46.1 µM],-5%,.
SMILES,FMDV antiviral,VACV mCherry inh,HCMV antiviral,Lassa entry inh,VACV Venus inh,Marburg entry inh
O=C1NCCc2cc3c(cc21)OCO3,7%,-11%,5,5%,-12%,5%
COc1ccc(/C=N/NC(=O)c2[nH]c3ccc(Cl)cc3c2-c2ccccc2)c(C(=O)O)c1OC,3%,-9%,-99*,2%,-27%,-29%
CCOC(=O)c1c(-c2ccccc2)oc2ccc(N(C(C)=O)S(=O)(=O)c3ccccc3)cc12,15%,-19%,9,-8%[46.1 µM],-12%,8%[46.1 µM]
CNC(=O)c1nnsc1S(=O)(=O)c1ccc(Cl)cc1,?,?,-94*,?,?,2.8µM*
CC(O)(CS(=O)(=O)Cc1ccc(Cl)cc1)C(=O)Nc1cccc(C(F)(F)F)c1 (centres undefined),-12%,.,-103*,-2%,.,-6%
Cc1ccc2nc(NC(=O)CCCC(=O)O)sc2c1,7.9µM*,i,?,.,-3%,.
Oc1ccc(Cc2ccccc2Cl)c(O)c1,?,-27%,-5,?,-15%,10%
C=CCOC(=O)N[C@H](c1ccccc1)[C@H](C)C=CCC(=O)OC,.,.,.,.,.,9%[14.2 µM]
CCOc1ccc(CNCCc2ccc(S(N)(=O)=O)cc2)cc1,-7%,-1%,-1,-10%,-10%,?
CCn1c(=O)n(C2=C(CO)CN(CC3CCCCCCC3)CC2)c2ccccc21,-15%,.,.,.,.,.
Cc1cccc(Nc2nc3ccccc3n3nnnc23)c1,3%,-6%,-20,.,-15%,.
CCc1ccc(C(=O)NNc2cc(Cl)ccc2Cl)cc1,-25%,.,-68*,.,.,.
CCn1c(Oc2ccccc2C)nc2c1c(=O)n(C)c(=O)n2C,-9%,.,-74*,.,.,.
O=C(CCCN1C(=O)/C(=C/c2ccccc2Cl)SC1=S)NNC(=O)c1ccc(Cl)cc1,7.9µM*,-7%,-75*,.,-14%,.
CC(=O)SC1CC2=CC(=O)CC[C@]2(C)C2CC[C@@]3(C)C(CC[C@@]34CCC(=O)O4)C12 (some centres undefined),.,.,.,?,.,5%
O=C(NCc1ccccn1)c1cnn(-c2nccc(-c3cccs3)n2)c1C1CC1,-5%,i,.,.,-25%,.
COc1ccc(S[C@]2(C(=O)N3CCCC3)CC(=O)N(c3ccc4ccccc4c3)[C@@H]2c2ccc(OC)cc2)cc1,.,.,22,.,.,.
COc1c([N+](=O)[O-])ccc(N)c1N,.,-25%,.,.,-18%,.
COc1ccc(-c2noc(CSc3nnc(Cc4ccccc4)n3-c3ccccc3)n2)cc1OC,-9%,-13%,-21,6.3µM*,-15%,-22%[46.1 µM]
CCOc1ccc(CN2CCCC(C(=O)c3ccccc3OC)C2)cc1 (centres undefined),-4%,?,-8,?,-17%,8.9µM*
Cc1cc(C)c2cccnc2c1O,.,-17%,.,.,-8%,.
Cc1ccc(NC(=O)c2ccc3c(c2)C(=O)N(CC2CCCO2)C3=O)cc1C (centres undefined),-12%,-8%,-1,16%[46.1 µM],-1%,-2%[46.1 µM]
COc1cc2cc(-c3ccc(O)cc3O)nc(C)c2cc1OC,-17%,-20%,-97*,?,1%,?
